Source: PubChem BioAssay AID504408 (Broad Institute, 2011)
Screen size: about 300,000 compounds; about 5,200 (1.7%) were called active.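 Rule for the calls: active = mean replicate activation of at least 50% with a set share of replicates each reaching 50%; inconclusive = only one of those two conditions met; inactive = mean below 50% and too few replicates reaching it.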 The entries come from a sample that favours actives as a whole.

Assay: HSF-1 response element luciferase induction – NIH3T3-HGL cells, MG132 stress, luminescence, single point, primary screen (AID 504408);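 note: 0% = median of the neutral control wells and 100% = twice that signal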
Conditions: NIH3T3-HGL HSF-1 luciferase reporter, MG132, 8 h; at 9 µM; hits give high values; 100% = twice DMSO control signal

activation, inactive:
O=C(CCC(=O)OCc1ccc(Cl)cc1)Nc1ccccc1 10.6%, Cc1ccc(-c2csc(NC(=O)C3=COCCO3)n2)cc1C 31.4%, CCOC(=O)COc1ccc([N+](=O)[O-])cc1 9.19%, CC(=O)Nc1ccc(-c2csc(NC(=O)Nc3ccccc3)n2)cc1 -8.14%, CN(CC(=O)Nc1cccc(F)c1)C(=O)C1CSC2(C)CCC(=O)N12 (stereo unspecified) 1.13%, CN(Cc1ccccc1F)C(=O)C(Cc1ccccc1)NC(=O)c1ccccc1 (stereo unspecified) -0.838%, CCCC(=O)Nc1c(O)c2ccccc2[nH]c1=O -31.5%, Cc1nc(=O)c(-c2ccccc2)c(C)n1-c1ccc(Br)cc1 1.48%, COc1ccc(S(=O)(=O)N2CCOCC2)cc1NC(=O)COc1ccccc1 -3.48%, Cc1ccc(NS(=O)(=O)c2ccc(C(=O)NCCCN3CCOCC3)cc2)cc1 -3.65%, COc1ccccc1NS(=O)(=O)c1ccc(C(=O)N2CCN(c3ccccc3O)CC2)cc1 14.5%, O=C(OCC(=O)N1CCCC1=O)c1cc(S(=O)(=O)N2CCOCC2)ccc1Cl -4.42%, CN(CC(=O)Nc1cccc(F)c1)C(=O)C1=COCCO1 3.81%, CCCn1c(CCNc2nc(-c3ccc(OC)cc3)cs2)nc2ccccc21 3.73%, CN(c1cccc(NC(=O)c2ccc(CN3CCc4ccccc4C3)cc2)c1)S(C)(=O)=O 21.2%, O=C(Nc1cccc([N+](=O)[O-])c1)Nc1ccc(Cl)cn1 -5.81%, O=C(NCCS(=O)(=O)N1CCN(c2ccccc2)CC1)c1ccco1 4.49%, Cc1cc(C)c(-c2c(O)c3ccccc3n(C)c2=O)c(C)c1 -9.47%, Cc1ccccc1NC(=O)N1CCCC1C(=O)NCc1ccccc1 (stereo unspecified) -14.4%, O=C(NCc1ccncc1)c1ccc(NS(=O)(=O)c2cccc([N+](=O)[O-])c2)cc1 5.25%, CCN1CCN(C(c2cccnc2)c2cc(Cl)c3cccnc3c2O)CC1 (stereo unspecified) -83.7%, COc1ccccc1NC(=O)CCN1CCN(c2ccc(Cl)cc2)CC1 0.381%, Cc1cc(NC(=O)c2ccccc2C)no1 26.1%, COCCn1c(SCC(=O)N2CCCCCC2)nc2c(c1=O)SCC2 2.01%, N#Cc1c(N)n(CCOC(=O)c2ccc(Cl)cc2)c2nc3ccccc3nc12 26.8%, N#C/C(=C(/O)COC(=O)COc1ccc(Cl)cc1)c1nc2ccccc2[nH]1 25.2%, CN(C)CCn1c2c(c(SCC(=O)Nc3ccccc3C(F)(F)F)nc1=O)CCCC2 -8.06%, O=C(Nc1cccc2c1CCCC2)c1ccc(F)cc1 -3.19%, COCCOC(=O)C1=C(C)N=c2s/c(=C\c3cccs3)c(=O)n2C1c1cccs1 (stereo unspecified) 20%, Cc1cc(C)cc(NC(=O)C2CCN(c3nc(C)cc(C)n3)CC2)c1 11%, CC1CCC(NC(=O)C2c3ccccc3C(=O)N2Cc2ccc3c(c2)OCO3)CC1 (stereo unspecified) -8.55%, Cc1ccc(C(=O)NC2CCCC(C)C2C)cc1S(=O)(=O)N1CCCCC1 (stereo unspecified) 2.09%, CCOc1ccc(C(=O)Nc2cc(Cl)ccc2-n2cncn2)cc1OC -15.6%, Cc1ccc(S(=O)(=O)N(C)C)cc1NC(=O)COC(=O)C1COc2ccccc2O1 (stereo unspecified) -5.78%, Cc1ccc(S(=O)(=O)NCCSc2ccccc2)cc1[N+](=O)[O-] -0.244%

activation, active:
Cc1ccc2nnn(Cc3cccc(C(C)(C)C)c3O)c2c1 59.9%, N#Cc1cccc(NC(=O)COC(=O)c2ccccc2C(=O)c2ccc(Cl)c([N+](=O)[O-])c2)c1 241%, O=C(CSc1nnc(-c2c[nH]c3ccccc23)n1-c1ccc(F)cc1)NCc1ccco1 58.5%, Cc1ccc(-n2c(C)cc(/C=N/Nc3ccc([N+](=O)[O-])cn3)c2C)c(C)c1 57.8%, CCOc1ccc2nc(C(=O)N3CCCC(C)C3)sc2c1 (stereo unspecified) 76.7%, Cc1ccc(C(=O)Nc2ccc(C)c(S(=O)(=O)N(C)C)c2)s1 78.5%, Cc1ccc(-n2ncc3c(N4CCN(c5ccc(F)cc5)CC4)ncnc32)c(C)c1 57.9%, CCOc1cccc(/C=C/c2ccc3ccccc3n2)c1OC(C)=O 132%, O=C(/C(=C/c1cccc(Cl)c1)c1nc2ccccc2[nH]1)c1ccccc1 199%, O=[N+]([O-])C(=c1ccc2c(c1)N1C3=C(CCCC3)CC3CCCCC31N=2)[N+](=O)[O-] (stereo unspecified) 74.2%, Cc1cc2nc(SCCN3CCOCC3)[nH]c2cc1C 53.2%
